# Source: PubChem (Broad Institute)
# Rtt109 Vps75 = blocks Candida albicans Rtt109/Vps75 acetyltransferase activity; inhibition, % at 34.9 µM; AID 540336; purified Rtt109/Vps75, ThioGlo CoA-SH fluorescence, 4 h; 0.16% of 330,000 active;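 active = inhibition of at least 50% in every replicate; inconclusive = best replicate reaches 50% inhibition but some replicates fall short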
# Target sequence (Q5AAJ8 whole entry, looked up): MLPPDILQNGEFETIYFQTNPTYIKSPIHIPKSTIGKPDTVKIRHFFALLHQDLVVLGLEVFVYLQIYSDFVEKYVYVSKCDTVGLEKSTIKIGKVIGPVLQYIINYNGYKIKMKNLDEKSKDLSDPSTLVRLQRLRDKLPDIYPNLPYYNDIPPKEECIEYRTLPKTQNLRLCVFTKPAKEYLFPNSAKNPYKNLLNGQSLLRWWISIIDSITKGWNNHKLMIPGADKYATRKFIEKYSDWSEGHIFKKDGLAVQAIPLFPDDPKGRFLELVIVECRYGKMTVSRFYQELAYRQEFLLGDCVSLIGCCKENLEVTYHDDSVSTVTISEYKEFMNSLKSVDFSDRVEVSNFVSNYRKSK
# Glyco luc inh = blocks N-linked glycosylation in D54 reporter cells | D54 ERlucT glycosylation luciferase reporter, 24 h; percent of 100 nM tunicamycin response | reporter increase, % at 12.5 µM | 0.23% of 360,000 active;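 active = mean luciferase reporter signal, scaled so untreated is 0 and the glycosylation-blocking control 100, at or above a set limit in every replicate; inconclusive = mean reaches the limit but not every replicate does; inactive = mean below the limit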;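 note: luciferase carries N-glycosylation sites so blocking glycosylation raises the light; 0% = median of neutral control wells and 100% = median of 100 nM tunicamycin wells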
# DENV2 CPE = protects cells from dengue virus 2 cytopathic effect. DENV2-infected cells, cytopathic effect rescue, plate reader. CPE inhibition, % at 9.99 µM. 1.7% of 350,000 active; in the data active = CPE inhibition above about 20%, passing the limit was not always enough; inconclusive = no clear call, values can overlap the other calls; tested in BHK-21 cells;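 note: 0% = median of neutral control wells and 100% = median of positive control wells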
# PglD inh = inhibitors of Campylobacter jejuni PglD acetyltransferase | inhibition, % at 12.5 µM | purified PglD enzyme, DTNB colorimetric CoA detection | AID 602405 | 0.098% of 360,000 active; in the data active = inhibition above about 16%, passing the limit was not always enough; inconclusive = no clear call, values can overlap the other calls
# Active calls of the source: *; ? = inconclusive; nt = no result shown; ! = a repeat was not active. The sample as a whole holds a higher share of hits than the screen did.
SMILES,Rtt109 Vps75,Glyco luc inh,DENV2 CPE,PglD inh
COc1ccc2sc3cccc(NCCN(C)C)c3c(=O)c2c1,nt,140*,2,nt
O=C(NCC[C@H]1CC[C@H](NC(=O)C2CCCCC2)[C@@H](CO)O1)Nc1ccc(Cl)cc1,nt,nt,3,9
CN(C)C(=O)c1cccc(-c2ccc([C@H]3[C@H]4CN(C(=O)CC5CC5)CC(=O)N4[C@H]3CO)cc2)c1,nt,nt,21*,nt
O=C(/C=C/c1ccc([N+](=O)[O-])s1)N1CCCC1,4,18,-2,nt
COc1ccc(C#Cc2ccc3c(c2)[C@]2(C(=O)N3)[C@H](c3ccc(O)cc3)N3[C@H](c4ccccc4)[C@H](c4ccccc4)OC(=O)[C@H]3[C@@H]2C(=O)NC[C@H](O)c2ccccc2)cc1,nt,nt,-2,-2
C[C@@H]1CN([C@H](C)CO)C(=O)c2cc(NS(=O)(=O)c3cn(C)cn3)ccc2O[C@@H](C)CCCCO[C@@H]1CN(C)S(=O)(=O)c1ccccc1,nt,nt,3,-3
CCOC(=O)c1c(C)[nH]c(C2=NNC(=NC3CC3)SC2)c1C,71*,-23,nt,nt
COCCNC(=O)COc1coc(CN2CCN(Cc3ccccc3)CC2)cc1=O,0,0,-2,-1
CNC[C@@H]1OCCCC[C@H](C)Oc2ccc(NC(=O)Cc3ccccc3)cc2C(=O)N([C@@H](C)CO)C[C@H]1C,nt,nt,44*,-2
CCCNC(=O)C[C@@H]1CC[C@H]2[C@@H](COC[C@H](O)CN2C(=O)c2ccccn2)O1,nt,nt,11,-2
COc1cccc(/C=C/C(=O)NCCc2ccc(OC)c(OC)c2)c1,3,0,99*,nt
COc1cccc(CNC(=O)[C@@H]2CCCN2C(=O)[C@@H]2CCCN2C(=O)c2cccc(Cl)c2)c1,nt,nt,3,nt
Cc1ccc(S(=O)(=O)Nc2ccc3c(c2)C(=O)N([C@H](C)CO)C[C@H](C)[C@H](CN(C)Cc2ccc4c(c2)OCO4)O3)cc1,nt,nt,3,3
COc1cccc(S(=O)(=O)N(C)C[C@@H]2Oc3cc(C4=CCCC4)ccc3S(=O)(=O)N([C@@H](C)CO)C[C@@H]2C)c1,nt,nt,-4,0
Cc1ccc(NC(=S)NCC23C=CC(O2)C2C(=O)N(c4ccc(C)cc4)C(=O)C23)cc1 (stereo not drawn),1,0,49*,2
COc1ccc(NC(=O)Nc2ccc3c(c2)C(=O)N([C@@H](C)CO)C[C@H](C)[C@H](CN(C)Cc2ccncc2)OCCCC[C@H](C)O3)cc1,nt,nt,nt,2
Cc1cc(C)n(-c2nnc(C)n2/N=C/c2ccco2)n1,6,0,nt,1
Cc1cc(N(C)C(=O)c2ccc3c(c2)S(=O)(=O)c2cc(Cl)ccc2C3=O)c(C(F)(F)F)o1,2,5,49*,-5
CC(Sc1ccccc1)C(=O)NCC(c1ccco1)N1CCCCC1 (stereo not drawn),-4,-1,107*,8
CN(C)S(=O)(=O)c1ccc(NC(=O)Cc2ccc(S(=O)(=O)N3CCOCC3)s2)cc1,-4,-2,4,nt
CN(C)CC(=O)N1[C@@H](C#N)[C@H](c2ccc(C#CC3CCCC3)cc2)[C@@H]1CO,nt,nt,23*,-4
CNC[C@@H]1OCCCC[C@@H](C)Oc2ccc(NS(=O)(=O)c3ccc(OC)cc3)cc2C(=O)N([C@H](C)CO)C[C@H]1C,nt,nt,0,2
C[C@@H]1CCCCO[C@@H](CN(C)C(=O)Cc2ccccc2)[C@H](C)CN([C@H](C)CO)C(=O)c2cc(NC(=O)NC3CCCCC3)ccc2O1,nt,nt,15,2
CCC(=O)Nc1ccc2c(c1)C(=O)N(C)C[C@@H](OC)[C@H](C)CN(C(C)=O)[C@@H](C)CO2,nt,nt,29*,nt
CCCCNc1c(-c2ccc(OC)c(SC(C)CC)c2)nc2cc(C)ccn12 (stereo not drawn),-7,-6,-6,1
SMILES,Rtt109 Vps75,Glyco luc inh,DENV2 CPE,PglD inh
COc1cccc(N2CCc3c(C)nc4ccc(Cl)cc4c32)c1,-2,14,41*,6
OC[C@H]1[C@@H](c2ccc(C#CC3CC3)cc2)[C@@H]2CN(CCC(F)(F)F)CCCCN12,nt,nt,nt,0
COC(=O)C1SCC2C(=O)N(Cc3cccc(C)c3)CC(=O)N21 (stereo not drawn),4,-2,nt,-27
CO[C@H]1CN(C)C(=O)c2ccc(NC(=O)Nc3cccc(F)c3)cc2OC[C@H](C)N(C(C)=O)C[C@H]1C,nt,nt,8,0
CCN1/C(=C/c2ccc3cc(C)ccc3[n+]2CC)Sc2cc(C)c(C)cc21,96*,12,5,nt
O=C(NC1CCCC1)N[C@@H]1C=C[C@H](CC(=O)N2CCOCC2)O[C@@H]1CO,nt,nt,-2,0
CCCCn1nnnc1C1(C)CCC(=O)N1CCOc1ccccc1 (stereo not drawn),nt,nt,66*,nt
COc1ccc(N2CCc3c(C)nc4c(OC)cccc4c32)cc1,-8,35*,0,nt
C[C@H](CO)N1C[C@H](C)[C@H](CN(C)C(=O)Nc2ccccc2)Oc2ncc(-c3ccc(F)cc3)cc2C1=O,nt,nt,5,-3
CC(C)[C@H](NC(=O)c1ccc(Cl)c(Cl)c1)C(=O)N1CCC[C@H]1C(=O)NCCc1ccccc1Cl,nt,nt,23*,nt
O=C(COc1ccc(Cl)cc1Cl)N/N=C/c1cccnc1,-7,-1,5,3
COc1ccc(-c2ccc([C@H]3[C@@H](CO)N4CCCCN(S(=O)(=O)c5cccs5)C[C@@H]34)cc2)cc1,nt,nt,22*,-1
CN(C)c1ccc(C(C[N+](=O)[O-])c2c(N)n(C)c(=O)n(C)c2=O)c(F)c1C#N (stereo not drawn),12,28*,-3,-1
C[C@H]1CN([C@@H](C)CO)C(=O)Cc2cc(NC(=O)Nc3ccc(F)cc3)ccc2O[C@@H]1CN(C)S(=O)(=O)c1cccs1,nt,nt,-3,2
O=C(C[C@@H]1CC[C@@H]2[C@H](COC[C@@H](O)CN2C(=O)c2cccnc2)O1)NCc1ccc(-c2ccccc2)cc1,nt,nt,-6,-3
C[C@H](CO)N1C[C@H](C)[C@@H](CN(C)Cc2ccccc2)Oc2ccc(N(C)C)cc2CC1=O,nt,nt,6,4
Cc1ccccc1C(=O)NC(NC(=S)Nc1ccc(S(N)(=O)=O)cc1)C(Cl)(Cl)Cl (stereo not drawn),58*,0,nt,nt
CN(C)CC(=O)Nc1ccc2c(c1)[C@@H]1C[C@@H](CC(=O)NC3CCCCC3)O[C@H](CO)[C@@H]1O2,nt,nt,86*,0
C[C@H]1CN([C@@H](C)CO)C(=O)c2cc(-c3ccccc3)cnc2O[C@H]1CN(C)C(=O)c1ccccn1,nt,nt,-1,0
COc1ccc2c3c(n(C)c2c1)[C@@H](CO)N(C)CC31CCN(CC2CC2)CC1,nt,nt,48*,nt
